Screening results: PubChem, National Center for Advancing Translational Sciences (NCATS)
Hits are enriched below; roughly 7.8% of the tested compounds scored in any of these assays.
HCV inhibitor – HCV inhibition. AID 651820. Huh7.5.1 HCVcc-Cre infection, luciferase reporter, 44 h. Potency, µM (top dose mostly 41.8 µM), usual class: inhibitors. 340,000 tested, 3.4% active; active = well fitted inhibition curve with a large enough effect; inconclusive = small, poorly fitted or top-dose-only effect, or another doubt; inactive = no such curve, though single readings can be large or run the other way
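1,000 cells/well; 4 h culture; + compound; + HCVcc-Cre (~0.5 moi); 44 h; luciferase substrate, RT 15 min; read 15 sec.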
Marburg entry inh – inhibitors of Marburg virus binding or cell entry; Marburg virus pseudotyped entry inhibition, cell reporter; Potency, µM (highest dose often 37.8 µM), most hits filed as inhibitors; 300,000 tested, 1.8% active; AID 540276; calls by dose curve; tested in HEK293 cells
Lassa entry inh – inhibitors of Lassa virus binding or cell entry | Lassa virus pseudotype entry inhibition, cell reporter | Potency, µM (top dose mostly 37.9 µM), actives largely listed as inhibitors | 300,000 tested, 1.2% active | AID 540256; calls by dose curve; tested in HEK293 cells; also: nearly all actives have a fitted effect of over 50% in size
HCMV antiviral – blocks human cytomegalovirus replication | HFF cells, HCMV-luciferase reporter, 72 h; stronger effect = lower value | activity change, negative = inhibition, % at 57.5 µM | 410,000 tested, 4.5% active | AID 1259415; in the data active = activity change below about -60%; inconclusive = no clear call, values can overlap the other calls; inactive = above about -39%
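Cell-based, HFFs, 1000 cells/well, 16 h 37C; cpds in DMSO + HCMV-luc, MOI 1 PFU/cell; 72 h 37C; OneGlo luminescence after 5 min RT; norm. to buffer vs Salinomycin 10uM.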
Vaccinia Venus – vaccinia inhibition (Venus reporter); Vaccinia virus Venus reporter expression, fluorescence; Potency, µM (top dose mostly 36.5 µM), hits mostly inhibitors; AID 720580; 330,000 tested, 0.46% active; calls by dose curve; tested in A549 cells; also: nearly all actives have a fitted effect of over 30% in size
VACV mCherry inh – inhibitors of vaccinia virus infection (mCherry reporter signal) | Vaccinia virus mCherry reporter infection, fluorescence | Potency, µM (titrated, usually from 36.5 µM), hits mostly inhibitors | 310,000 tested, 0.63% active | AID 720579; calls by dose curve; tested in A549 cells; also: nearly all actives have a fitted effect of over 35% in size
A number is an active result; – = inactive; ? = inconclusive; · = not tested or not shown; [ ] = dose if it differs, or a comment.

SMILES	HCV inhibitor	Marburg entry inh	Lassa entry inh	HCMV antiviral	Vaccinia Venus	VACV mCherry inh
CCOc1ccc(Cc2c(C)[nH]c3ccc(C(=O)O)cc3c2=S)cc1	–	–	?	-79	–	–
Cc1cc(Nc2cccc(C(F)(F)F)c2)n2nc(C)nc2n1	–	?	–	–	10µM	·
COc1ccc(CNC(=O)Cn2nc(C(F)(F)F)c(Br)c2C)cc1	–	·	·	–	·	·
CSc1ccc(CNC(=O)C2CCN(c3nnc(-n4cccc4CNc4ccc(C)cc4)s3)CC2)cc1	·	–	·	–	–	–
O=C(NCC(c1ccco1)N1CCCCC1)c1ccc(COc2ccc(Cl)cc2)cc1 (centres undefined)	?	?	10µM	–	–	?
CCCCCCSc1ccc([C@H]2N[C@@](CC(C)C)(C(=O)OC)[C@H]3C(=O)N(C)C(=O)[C@@H]23)cc1OC	7.94µM	·	·	–	?	–
Cc1c(NC(=O)c2ccc3c(c2)OCO3)cccc1-c1nc2ccccc2o1	?	21µM	21µM	–	–	–
O=C(CCCN1C(=O)c2cccc3cccc(c23)C1=O)N1CCN(c2ccc(F)cc2)CC1	11.2µM	?	?	–	–	–
CCCCN(CC)CCCNC(=O)c1ccc2c(c1)N(Cc1ccc(C)cc1)C(=O)c1ccccc1S2	·	·	?	-98	?	13µM
C=CCn1c(SCC(=O)NNC(=O)Nc2ccc(C)cc2)nnc1-c1ccccc1	–	·	·	?	·	·
FC(F)(F)c1cc(CCN2C(=S)NC[C@@H]2c2ccccc2)cc(C(F)(F)F)c1	–	·	·	–	–	–
Cc1cc(C(=O)CSc2nc3ccccc3[nH]2)c(C)n1Cc1ccco1	?	?	4µM	-85	–	–
O=C(Nc1ccc2nn(-c3ccccc3)nc2c1)c1ccc2c(c1)OCCO2	7.08µM	–	?	?	–	·
Brc1ccc(C[n+]2ccccc2)cc1	7.9µM	·	·	–	–	–
COc1ccc(Cn2nnnc2CN2CCC(c3nc4ccccc4s3)CC2)cc1	25µM	?	?	-70	·	·
COCC1CCN(C(=O)c2cc(COc3ccc(F)cc3Cl)on2)C1 (centres undefined)	·	·	·	–	–	–
CC(NCc1ccc(Cl)cc1)C(O)c1ccccc1 (centres undefined)	–	?	–	–	–	–
Cc1ccc(CC2(OCCN(C)C)CCC(C(C)(C)C)CC2)cc1 (centres undefined)	–	10µM	?	?	?	?
CCOC(=O)c1c(C)nc2sc3c(=O)n(-c4ccc(C(C)=O)cc4)cnc3c2c1-c1ccc(OC)cc1	–	–	–	–	–	·
CC(=O)c1cccc(CN2CCC(C(=O)Nc3cccc(-c4ccn[nH]4)c3)CC2)c1	6.3µM	?	–	?	–	–
Cc1[nH]nc2c1C1(C(=O)N(Cc3ccc(Cl)cc3)c3ccccc31)C(C#N)=C(N)O2 (centres undefined)	–	–	–	-70	–	–
OC(C#CCN1CCCCC1)(c1ccccc1)c1ccccc1	?	?	–	–	–	–
O=[N+]([O-])c1cccc(N=NN(CCO)c2cccc([N+](=O)[O-])c2)c1	1.1µM	–	–	–	–	–
Cc1cccc(NC(=O)C2CCN(S(=O)(=O)c3ccc4c(c3)CCCC(=O)N4)CC2)c1	·	·	–	–	–	–
Cc1cccc(-c2nc3c4ccccc4nc(N4CCN(c5cccc(Cl)c5)CC4)n3n2)c1	·	?	·	-62	–	–
SMILES	HCV inhibitor	Marburg entry inh	Lassa entry inh	HCMV antiviral	Vaccinia Venus	VACV mCherry inh
O=C(NC(=S)Nc1ccc(N2CCOCC2)cc1)c1ccc2c(c1)OCCO2	7.9µM	–	?	-85	·	·
CCCCc1oc2ccc(NS(C)(=O)=O)cc2c1C(=O)c1ccc(OCCCN(CCCC)CCCC)cc1	·	·	·	-82	·	·
O=C(C[n+]1cc(-c2ccc(F)cc2)n2c1CCC2)Nc1nc(-c2ccc(F)cc2)cs1	?	–	–	–	–	–
Cc1ccnc(N/N=C/c2ccccc2)n1	–	?	?	–	–	–
COc1ccccc1/C=C\C(=O)O	·	·	·	·	–	–
CCN(CC)c1ccc2c(C)c(Cl)c(=O)oc2c1	–	?	?	–	–	–
COc1ccc(-c2noc(C3CCCN(C(=O)c4ccccc4C)C3)n2)cc1 (centres undefined)	32µM	?	–	–	–	–
CC(=O)Nc1nonc1-c1nnc(SCC(=O)Nc2c(C)cccc2C)n1-c1ccccc1	·	?	–	–	–	–
Oc1ccc(/C=N/Nc2ccc(C(F)(F)F)cn2)c(O)c1	·	·	·	-94	·	·
Cn1nnc2c(NCc3ccccc3)ncnc21	·	·	–	–	–	–
C=CCNC(=O)[C@@]1(Sc2ccc(OC)cc2)CC(=O)N[C@@H]1c1ccc(OC)cc1	·	·	·	–	·	·
CCCCCN(CCCCC)C(=O)C(CCC(=O)O)NC(=O)c1ccc(Cl)c(Cl)c1 (centres undefined)	–	?	–	-61	–	–
O=C(/C=C/c1ccc(Cl)cc1)NCc1ccco1	–	?	6.5µM	-64	?	?
CCN1CCS/C1=C\C=C\C1=[N+](CC)CCS1	6.3µM	2.5µM	·	-104	·	·
COc1ccc(/C=C/c2cccc[n+]2C)c(O)c1	8.91µM	·	·	–	·	·
COC(=O)C[C@H](NC(=O)Cn1cc(C)c(=O)[nH]c1=O)C(=O)OC	–	·	·	–	–	–
COC(=O)[C@H]1[C@@H](c2ccccc2)NC(=O)N(CCc2cc(OC)c(OC)c(OC)c2)[C@@H]1C	·	–	·	·	·	·
COc1ccc(OC)c(S(=O)(=O)N2CC=C(c3c(C)n(CC(=O)N4CCCC4)c4ccccc34)CC2)c1	·	–	–	–	–	–
Cc1ccc(-c2nc3ccccc3[nH]2)cc1NC(=O)c1ccc2c(c1)OCO2	11.2µM	–	?	–	–	–
COC(=O)c1cccc(N2C(=O)C[C@](Sc3ccc(OC)cc3)(C(=O)N(C)C)[C@H]2c2ccc(OC)cc2)c1	·	·	·	–	·	·
NCCOc1ccc(C23CC4CC(CC(C4)C2)C3)cc1	?	·	·	-85	·	·
CCc1ccc(NC(=O)CCNS(=O)(=O)c2ccc3c(c2)CCCC(=O)N3)cc1	·	·	?	–	–	–
CCOC(=O)N1CCN(Cc2nc3cc(NC(=O)c4cccc(C)c4)ccc3n2C(C)C)CC1	·	?	–	-94	?	?
COC(=O)Cc1[nH]nc2c1C1(C(=O)N(Cc3ccccc3)c3ccccc31)C(C#N)=C(N)O2 (centres undefined)	–	–	–	–	·	·
CC(C)C(=O)OC1=CN(Cc2ccccc2)S(=O)(=O)c2ccccc21	·	–	–	–	?	?
COc1cccc(CNC(=O)c2[nH]c3cc(C)ccc3c2Sc2ccccc2)c1	·	–	–	-63	?	?
